Assay results: PubChem BioAssay AID1159580 (chemical genetic matrix, 2015)
Hit rate of the full screen: of about 5,500 compounds, about 2,000 (36%) were called active. Inconclusive results (about 18%) are left out. No stated cut-off is given here; in the data, active means normalized growth mostly below about 0.91 (no sharp cut-off); inconclusive means no clear call, values can overlap the other calls; inactive means mostly above about 0.92. The list shows a part of the results.

Assay: chemical genetic growth profiling, strain panel (AID 1159580);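 further: tested at 20 µM; growth read once vehicle control cultures reached saturation at 30 °C; 1 = growth at the plate median or of vehicle wells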
Conditions: growth OD

Measured: normalized growth

CCCCCC(C)N (configuration not stated)
inactive: S. cerevisiae deletion strains, locus YJR075W, strain HOC1, stronger effect = lower value 1.02 | S. cerevisiae deletion strains, locus YKL009W, strain mrt4, stronger effect = lower value 0.946 | S. cerevisiae deletion strains, locus YKL068W, stronger effect = lower value 1 | S. cerevisiae deletion strains, locus YKL085W, strain MDH1 (second series), stronger effect = lower value 1.05 | S. cerevisiae deletion strains, locus YKL085W, strain MDH1, stronger effect = lower value 1.05 | S. cerevisiae deletion strains, locus YKL160W, strain elf1, stronger effect = lower value 1.03 | S. cerevisiae deletion strains, locus YKL190W, strain CNB1, stronger effect = lower value 1.02 | S. cerevisiae deletion strains, locus YKR001C, strain vps1, stronger effect = lower value 0.988 | S. cerevisiae deletion strains, locus YKR026C, strain gcn3, stronger effect = lower value 1.03 | S. cerevisiae deletion strains, locus YKR091W, strain srl3, stronger effect = lower value 1.02 | S. cerevisiae deletion strains, locus YLL001W, strain dnm1, stronger effect = lower value 1.03 | S. cerevisiae deletion strains, locus YLL026W, stronger effect = lower value 1.03 | S. cerevisiae deletion strains, locus YLL041C, strain sdh2, stronger effect = lower value 1.02 | S. cerevisiae deletion strains, locus YLR027C, strain aat2, stronger effect = lower value 1.03 | S. cerevisiae deletion strains, locus YLR039C, strain RIC1, stronger effect = lower value 1.04 | S. cerevisiae deletion strains, locus YLR058C, strain SHM2, stronger effect = lower value 1.02 | S. cerevisiae deletion strains, locus YLR102C, strain apc9, stronger effect = lower value 0.995 | S. cerevisiae deletion strains, locus YLR113W, strain HOG1, stronger effect = lower value 0.978 | S. cerevisiae deletion strains, locus YLR221C, strain rsa3, stronger effect = lower value 1.03 | S. cerevisiae deletion strains, locus YLR258W, strain gsy2, stronger effect = lower value 1.02 | S. cerevisiae deletion strains, locus YLR262C, strain YPT6 (second series), stronger effect = lower value 1.05 | S. cerevisiae deletion strains, locus YLR262C, strain YPT6, stronger effect = lower value 1.05 | S. cerevisiae deletion strains, locus YLR268W, strain sec22, stronger effect = lower value 0.972 | S. cerevisiae deletion strains, locus YLR320W, strain mms22, stronger effect = lower value 1.04 | S. cerevisiae deletion strains, locus YLR330W, strain CHS5, stronger effect = lower value 1.01 | S. cerevisiae deletion strains, locus YLR342W, strain FKS1 (second series), stronger effect = lower value 1.03 | S. cerevisiae deletion strains, locus YLR342W, strain FKS1, stronger effect = lower value 1.03 | S. cerevisiae deletion strains, locus YLR357W, strain rsc2, stronger effect = lower value 1.05 | S. cerevisiae deletion strains, locus YLR370C, strain arc18, stronger effect = lower value 1.04 | S. cerevisiae deletion strains, locus YLR371W, strain rom2, stronger effect = lower value 0.989 | S. cerevisiae deletion strains, locus YLR384C, strain iki3, stronger effect = lower value 1.02 | S. cerevisiae deletion strains, locus YLR418C, strain cdc73, stronger effect = lower value 0.994 | S. cerevisiae deletion strains, locus YML016C, strain PPZ1, stronger effect = lower value 1.01 | S. cerevisiae deletion strains, locus YML032C, strain rad52, stronger effect = lower value 0.986 | S. cerevisiae deletion strains, locus YML120C, strain ndi1, stronger effect = lower value 1.03 | S. cerevisiae deletion strains, locus YML124C, strain tub3, stronger effect = lower value 0.997 | S. cerevisiae deletion strains, locus YMR058W, strain fet3, stronger effect = lower value 1.02 | S. cerevisiae deletion strains, locus YMR078C, strain ctf18, stronger effect = lower value 0.98 | S. cerevisiae deletion strains, locus YMR125W, strain sto1, stronger effect = lower value 1.03 | S. cerevisiae deletion strains, locus YMR129W, stronger effect = lower value 1.02 | S. cerevisiae deletion strains, locus YMR205C, strain PFK2, stronger effect = lower value 1.05 | S. cerevisiae deletion strains, locus YMR223W, strain ubp8, stronger effect = lower value 1.02 | S. cerevisiae deletion strains, locus YMR231W, strain pep5, stronger effect = lower value 1.03 | S. cerevisiae deletion strains, locus YMR263W, strain SAP30, stronger effect = lower value 1.02 | S. cerevisiae deletion strains, locus YMR307W, strain GAS1, stronger effect = lower value 1.03 | S. cerevisiae deletion strains, locus YNL067W, strain RPL9B, stronger effect = lower value 1.01 | S. cerevisiae deletion strains, locus YNL071W, strain lat1, stronger effect = lower value 1.03 | S. cerevisiae deletion strains, locus YNL128W, strain TEP1, stronger effect = lower value 1.01 | S. cerevisiae deletion strains, locus YNL153C, strain GIM3, stronger effect = lower value 1.01 | S. cerevisiae deletion strains, locus YNL183C, strain NPR1, stronger effect = lower value 0.943 | S. cerevisiae deletion strains, locus YNL209W, strain ssb2, stronger effect = lower value 1.03 | S. cerevisiae deletion strains, locus YNL233W, strain BNI4, stronger effect = lower value 1.02 | S. cerevisiae deletion strains, locus YNL248C, strain rpa49, stronger effect = lower value 1.03 | S. cerevisiae deletion strains, locus YNL250W, strain rad50, stronger effect = lower value 0.994 | S. cerevisiae deletion strains, locus YNL271C, strain bni1, stronger effect = lower value 0.985 | S. cerevisiae deletion strains, locus YNL298W, strain CLA4, stronger effect = lower value 0.989 | S. cerevisiae deletion strains, locus YNL307C, strain MCK1, stronger effect = lower value 0.999 | S. cerevisiae deletion strains, locus YNL322C, strain KRE1 (second series), stronger effect = lower value 1.04 | S. cerevisiae deletion strains, locus YNL322C, strain KRE1, stronger effect = lower value 1.01 | S. cerevisiae deletion strains, locus YNR049C, strain mso1, stronger effect = lower value 1.03 | S. cerevisiae deletion strains, locus YNR052C, strain pop2, stronger effect = lower value 0.988 | S. cerevisiae deletion strains, locus YOL006C, strain TOP1, stronger effect = lower value 1.01 | S. cerevisiae deletion strains, locus YOL012C, strain htz1 1.25 | S. cerevisiae deletion strains, locus YOL147C, strain pex11, stronger effect = lower value 1 | S. cerevisiae deletion strains, locus YOR001W, strain rrp6, stronger effect = lower value 1 | S. cerevisiae deletion strains, locus YOR061W, strain CKA2, stronger effect = lower value 1.02 | S. cerevisiae deletion strains, locus YOR069W, strain VPS5, stronger effect = lower value 1.01 | S. cerevisiae deletion strains, locus YOR070C, strain gyp1, stronger effect = lower value 1.02 | S. cerevisiae deletion strains, locus YOR080W, strain dia2, stronger effect = lower value 1.04 | S. cerevisiae deletion strains, locus YOR083W, strain WHI5, stronger effect = lower value 1.02 | S. cerevisiae deletion strains, locus YOR106W, strain vam3, stronger effect = lower value 1.04 | S. cerevisiae deletion strains, locus YOR136W, strain idh2, stronger effect = lower value 0.988 | S. cerevisiae deletion strains, locus YOR144C, strain elg1, stronger effect = lower value 0.992 | S. cerevisiae deletion strains, locus YOR184W, strain ser1, stronger effect = lower value 0.982 | S. cerevisiae deletion strains, locus YOR231W, strain MKK1, stronger effect = lower value 0.997 | S. cerevisiae deletion strains, locus YOR265W, strain rbl2, stronger effect = lower value 1.02 | S. cerevisiae deletion strains, locus YOR270C, strain vph1, stronger effect = lower value 1.07 | S. cerevisiae deletion strains, locus YOR290C, strain snf2, stronger effect = lower value 1.02 | S. cerevisiae deletion strains, locus YOR316C, strain cot1, stronger effect = lower value 0.999 | S. cerevisiae deletion strains, locus YPL051W, strain arl3, stronger effect = lower value 1.01 | S. cerevisiae deletion strains, locus YPL055C, strain LGE1, stronger effect = lower value 1.03 | S. cerevisiae deletion strains, locus YPL078C, strain atp4, stronger effect = lower value 1.03 | S. cerevisiae deletion strains, locus YPL106C, strain sse1, stronger effect = lower value 1.03 | S. cerevisiae deletion strains, locus YPL240C, strain hsp82, stronger effect = lower value 1.03 | S. cerevisiae deletion strains, locus YPL241C, strain CIN2, stronger effect = lower value 1 | S. cerevisiae deletion strains, locus YPL256C, strain CLN2, stronger effect = lower value 0.992 | S. cerevisiae deletion strains, locus YPR119W, strain clb2, stronger effect = lower value 0.989 | S. cerevisiae deletion strains, locus YPR141C, strain kar3, stronger effect = lower value 0.99 | S. cerevisiae deletion strains, locus YPR163C, strain tif3, stronger effect = lower value 0.992 | S. cerevisiae deletion strains, locus YPR167C, strain met16, stronger effect = lower value 0.998 | S. cerevisiae deletion strains, strain wtn01, stronger effect = lower value 0.997 | S. cerevisiae strains, strain wild type, stronger effect = lower value 1.01
